PubChem BioAssay (NCATS)
Records with an inconclusive call do not appear. Unmarked numbers belong to inactive results. Calls of active or inactive are those of the source. Calls come from the whole dose curve; as a rule, active = well fitted cell-killing curve with a large enough effect; inconclusive = small, poorly fitted or top-dose-only effect, or effect the other way; inactive = no such curve, though single readings can be large or run the other way.

Legend:
[1] = Quantitative High-Throughput drug screen in 47 multiple myeloma cell lines against the NCATS MIPE library collection: MM1R_ATCC cell viability assay (AID 1918981); note: nearly all actives have a fitted effect of over 35% in size
Procedure, shortened: (§1)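 Inhibition of viability over 48 h was scored by ATP content (CellTiter-Glo) in 500-cell wells. Zero and full viability were defined by media-only and DMSO-only wells.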

[2] = Quantitative High-Throughput drug screen in 47 multiple myeloma cell lines against the NCATS MIPE library collection: KMS28PE_JCRB cell viability assay (AID 1918983); note: nearly all actives have a fitted effect of over 35% in size
Procedure, shortened: as §1

[3] = Quantitative High-Throughput drug screen in 47 multiple myeloma cell lines against the NCATS MIPE library collection: L363_DSMZ cell viability assay (AID 1918984); details: L363 myeloma viability, CellTiter-Glo ATP luminescence, 48 h; viability (% of control): at 45.8 µM (top of the series); note: nearly all actives have a fitted effect of over 40% in size
Procedure, shortened: as §1

[4] = Quantitative High-Throughput drug screen in 47 multiple myeloma cell lines against the NCATS MIPE library collection: KMS34_JCRB cell viability assay (AID 1918985); note: nearly all actives have a fitted effect of over 40% in size
Procedure, shortened: as §1

[5] = Quantitative High-Throughput drug screen in 47 multiple myeloma cell lines against the NCATS MIPE library collection: OCIMY7_PLB cell viability assay (AID 1918987); details: OCI-MY7 myeloma viability, CellTiter-Glo ATP, 48 h; viability (% of DMSO): at 45.8 µM (top of the series); note: nearly all actives have a fitted effect of over 65% in size
Procedure, shortened: as §1

[6] = Quantitative High-Throughput drug screen in 47 multiple myeloma cell lines against the NCATS MIPE library collection: OCIMY5_PLB cell viability assay (AID 1918988); note: nearly all actives have a fitted effect of over 65% in size
Procedure, shortened: as §1

[7] = Quantitative High-Throughput drug screen in 47 multiple myeloma cell lines against the NCATS MIPE library collection: OPM1_PLB cell viability assay (AID 1918989); note: nearly all actives have a fitted effect of over 40% in size
Procedure, shortened: as §1

[8] = Quantitative High-Throughput drug screen in 47 multiple myeloma cell lines against the NCATS MIPE library collection: U266_ATCC cell viability assay (AID 1919864); note: nearly all actives have a fitted effect of over 35% in size
Procedure, shortened: as §1

[9] = Quantitative High-Throughput drug screen in 47 multiple myeloma cell lines against the NCATS MIPE library collection: XG6_PLB cell viability assay (AID 1919865); note: nearly all actives have a fitted effect of over 40% in size
Procedure, shortened: as §1

[10] = Quantitative High-Throughput drug screen in 47 multiple myeloma cell lines against the NCATS MIPE library collection: XG1_PLB cell viability assay (AID 1919866); note: nearly all actives have a fitted effect of over 35% in size
Procedure, shortened: as §1

[11] = Quantitative High-Throughput drug screen in 47 multiple myeloma cell lines against the NCATS MIPE library collection: VP6_DJ cell viability assay (AID 1919867); note: nearly all actives have a fitted effect of over 40% in size
Procedure, shortened: as §1

[12] = Quantitative High-Throughput drug screen in 47 multiple myeloma cell lines against the NCATS MIPE library collection: UTMC2_PLB cell viability assay (AID 1919868); details: CellTiter-Glo ATP luminescence, 48 h; viability (% of DMSO control): at 45.8 µM (top of the series); note: nearly all actives have a fitted effect of over 55% in size
Procedure, shortened: as §1

[13] = Quantitative High-Throughput drug screen in 47 multiple myeloma cell lines against the NCATS MIPE library collection: PE2_PLB cell viability assay (AID 1919869); note: nearly all actives have a fitted effect of over 35% in size
Procedure, shortened: as §1

[14] = Quantitative High-Throughput drug screen in 47 multiple myeloma cell lines against the NCATS MIPE library collection: OPM2_DSMZ cell viability assay (AID 1919872); note: nearly all actives have a fitted effect of over 30% in size
Procedure, shortened: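 Myeloma cells (500 per well) were exposed to MIPE 4.0 compounds by pin transfer and incubated 48 hours at 37C, 5% CO2. Viability was read as ATP by CellTiter-Glo luminescence, normalised to DMSO (100%) and media-only (0%) wells.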

[15] = Quantitative High-Throughput drug screen in 47 multiple myeloma cell lines against the NCATS MIPE library collection: KMS11_JCRBsus cell viability assay (AID 1919873); note: nearly all actives have a fitted effect of over 50% in size
Procedure, shortened: as §1

[16] = Quantitative High-Throughput drug screen in 47 multiple myeloma cell lines against the NCATS MIPE library collection: KMS28BM_JCRB cell viability assay (AID 1919874); note: nearly all actives have a fitted effect of over 35% in size
Procedure, shortened: as §1

[17] = Quantitative High-Throughput drug screen in 47 multiple myeloma cell lines against the NCATS MIPE library collection: PCM6_Riken cell viability assay (AID 1919870); note: nearly all actives have a fitted effect of over 30% in size
Procedure, shortened: as §1

[18] = Quantitative High-Throughput drug screen in 47 multiple myeloma cell lines against the NCATS MIPE library collection: RPMI8226_ATCC cell viability assay (AID 1919871); note: nearly all actives have a fitted effect of over 30% in size
Procedure, shortened: as §1

[19] = Quantitative High-Throughput drug screen in 47 multiple myeloma cell lines against the NCATS MIPE library collection: SKMM1_PLB cell viability assay (AID 1919863); details: SKMM1 myeloma viability, CellTiter-Glo ATP, 48 h; viability: hits give low values; note: nearly all actives have a fitted effect of over 35% in size
Procedure, shortened: as §1
Potency is the fitted concentration of half-maximal effect.

| SMILES | Potency [1] | Potency [2] | Potency [3] | Potency [4] | Potency [5] | Potency [6] | Potency [7] | Potency [8] | Potency [9] | Potency [10] | Potency [11] | Potency [12] | Potency [13] | Potency [14] | Potency [15] | Potency [16] | Potency [17] | Potency [18] | Potency [19] | viability [19] [%] |
| --- | --- | --- | --- | --- | --- | --- | --- | --- | --- | --- | --- | --- | --- | --- | --- | --- | --- | --- | --- | --- |
| C=CCc1cccc(C=NNC(=O)CN2CCN(Cc3ccccc3)CC2)c1O | 10.5 µM (active) | 20.9 µM (active) | 6.62 µM (active) | 4.69 µM (active) | 14.8 µM (active) | 7.43 µM (active) | 20.9 µM (active) | 8.33 µM (active) | 9.35 µM (active) | 10.5 µM (active) | 7.43 µM (active) | 20.9 µM (active) | 20.9 µM (active) | 16.6 µM (active) | 8.33 µM (active) | 7.43 µM (active) |  |  |  |  |
| CC1CCN(c2cc(N3CCN(C)CC3)ccc2NC(=O)c2cc(C#N)c[nH]2)CC1 | 20.9 µM (active) | 23.5 µM (active) |  | 20.9 µM (active) |  |  | inactive |  | inactive |  |  |  | inactive |  | inactive | inactive | 7.43 µM (active) | 18.7 µM (active) |  |  |
| N#CC(c1ccc(Cl)cc1)c1c(Cl)cc(-n2ncc(=O)[nH]c2=O)cc1Cl (stereo unspecified) | 2.64 µM (active) | inactive | 16.6 µM (active) |  | 4.69 µM (active) |  | 5.9 µM (active) |  | 14.8 µM (active) | 18.7 µM (active) | 20.9 µM (active) |  | 18.7 µM (active) | inactive |  | inactive |  |  |  |  |
| CC1(C)CC(=O)c2c(C(F)(F)F)nn(-c3ccc(C(N)=O)c(NC4CCC(O)CC4)c3)c2C1 (stereo unspecified) | 0.118 µM (active) | 0.118 µM (active) |  | 0.105 µM (active) | 0.0662 µM (active) | 0.118 µM (active) | 0.105 µM (active) | 0.0935 µM (active) |  |  |  |  | 0.118 µM (active) | 0.166 µM (active) | 0.0118 µM (active) | 0.0372 µM (active) |  |  | 0.187 µM (active) |  |
| CCCCCCCCCCCCCC(=O)N[C@H](CO)[C@H](O)c1ccc([N+](=O)[O-])cc1 | 18.7 µM (active) | 16.6 µM (active) | 16.6 µM (active) |  | 16.6 µM (active) |  | 26.4 µM (active) | inactive | 23.5 µM (active) | 20.9 µM (active) | 26.4 µM (active) |  | 26.4 µM (active) | inactive | 23.5 µM (active) |  | 20.9 µM (active) |  | 7.43 µM (active) |  |
| O=C(CC12CC3CC(CC(C3)C1)C2)Nc1cccc2nc(NCCNCCO)ccc12 | 20.9 µM (active) | 16.6 µM (active) |  | 26.4 µM (active) | 0.743 µM (active) | 11.8 µM (active) | 7.43 µM (active) | 23.5 µM (active) | 1.18 µM (active) | 2.96 µM (active) | 4.69 µM (active) | 3.32 µM (active) | 7.43 µM (active) |  |  | 23.5 µM (active) | 7.43 µM (active) |  | 16.6 µM (active) |  |
| O=C(Nc1cccc(Cl)c1)Nc1ncc(CCNc2ncnc3ccsc23)s1 | 5.9 µM (active) | 5.9 µM (active) |  | 6.62 µM (active) | 0.264 µM (active) | 0.833 µM (active) | 6.62 µM (active) | 16.6 µM (active) | 4.18 µM (active) | 1.32 µM (active) |  | 0.372 µM (active) | 4.18 µM (active) |  | 11.8 µM (active) |  |  | 5.9 µM (active) | 3.32 µM (active) |  |
| CN(C)S(=O)(=O)c1ccc2c(c1)C(=Cc1cc3c([nH]1)CCCC3)C(=O)N2 | 2.96 µM (active) | 20.9 µM (active) |  | 5.9 µM (active) | 3.32 µM (active) | 2.09 µM (active) |  |  |  |  | 2.64 µM (active) | 3.32 µM (active) | 3.72 µM (active) |  |  |  |  | 7.43 µM (active) |  |  |
| O=C(O)c1nc(=O)[nH]c(=O)[nH]1 | inactive |  | inactive | inactive | inactive |  | inactive | inactive |  |  |  |  |  |  | 11.5 µM (active) |  |  | 10.2 µM (active) |  |  |
| C[C@@]1(C(=O)Nc2ccc(F)nc2)CCCN1c1nc(Nc2cc(C3CC3)[nH]n2)c2cccn2n1 | 0.0166 µM (active) | 0.0296 µM (active) |  |  | 0.0743 µM (active) | 0.118 µM (active) | 1.66 µM (active) |  | 0.0332 µM (active) |  | 0.0372 µM (active) | 0.0118 µM (active) | 11.8 µM (active) | 7.43 µM (active) | 0.0296 µM (active) | 0.0372 µM (active) |  |  | 1.48 µM (active) |  |
| CCC(=O)N1CCN(c2ccc(-n3c(=O)ccc4cnc5ccc(-c6cnc7ccccc7c6)cc5c43)cc2C(F)(F)F)CC1 | 0.0372 µM (active) |  | inactive | 0.0059 µM (active) | 16.6 µM (active) |  | 0.0132 µM (active) | 0.0418 µM (active) |  |  |  |  | 0.0093 µM (active) | 0.0264 µM (active) |  |  |  |  | 0.0148 µM (active) |  |
| Cc1cn([C@@H]2C[C@@H](O)[C@H](CO)O2)c(=O)[nH]c1=O | inactive |  | inactive |  |  | inactive | inactive |  | inactive | inactive | inactive | inactive | inactive | inactive | inactive | inactive | inactive | inactive |  | 137 |
| CN(C(Cc1ccc(OS(=O)(=O)c2cccc3cnccc23)cc1)C(=O)N1CCN(c2ccccc2)CC1)S(=O)(=O)c1cccc2cnccc12 (stereo unspecified) | 16.6 µM (active) | 10.5 µM (active) |  |  | 4.69 µM (active) | 13.2 µM (active) | 3.72 µM (active) | 13.2 µM (active) | 13.2 µM (active) |  | 3.72 µM (active) |  |  |  |  | 14.8 µM (active) |  | 5.26 µM (active) | 9.35 µM (active) |  |
| CC1=C[C@@H]2[C@@H]([C@@H](O)C[C@@]3(C)[C@H]2C[C@@H](C)[C@]3(O)C(=O)CO)[C@@]2(C)Cc3cnn(-c4ccccc4)c3C=C12 | 20.9 µM (active) |  | 0.0332 µM (active) | 23.5 µM (active) | 9.35 µM (active) | 1.87 µM (active) |  | 20.9 µM (active) | 20.9 µM (active) |  |  |  | 23.5 µM (active) | 20.9 µM (active) | 0.0059 µM (active) |  |  | 0.0264 µM (active) | 18.7 µM (active) |  |
| CC(C)CN(C[C@H](O)[C@H](Cc1ccccc1)NC(=O)O[C@H]1CCOC1)S(=O)(=O)c1ccc(N)cc1 | 16.6 µM (active) |  |  | inactive |  | 2.96 µM (active) |  |  |  | 20.9 µM (active) | 20.9 µM (active) |  |  | 18.7 µM (active) |  |  | 13.2 µM (active) | inactive |  | 121 |
| Cc1cc2c(cc1C1(c3ccc(C(=O)O)cn3)CC1)C(C)(C)CCC2(C)C | 6.62 µM (active) |  | inactive |  |  |  |  | inactive |  |  |  |  | 26.4 µM (active) |  |  |  |  | 0.0118 µM (active) |  |  |
| CC(C)C[C@@H](C(=O)N[C@H](C(=O)OC1CCCC1)c1ccccc1)[C@H](O)C(=O)NO | 18.7 µM (active) | 23.5 µM (active) |  |  | 14.8 µM (active) | 20.9 µM (active) |  |  | 14.8 µM (active) |  | 16.6 µM (active) | 16.6 µM (active) | 29.6 µM (active) |  |  | 20.9 µM (active) |  |  | 20.9 µM (active) |  |
| CC(NCCc1ccc(O)cc1)C(O)c1ccc(O)cc1 (stereo unspecified) | 4.18 µM (active) |  | inactive | inactive |  | 0.132 µM (active) | inactive | inactive | inactive | inactive |  |  | inactive | inactive |  | inactive | inactive | inactive |  | 131 |
| CCC(=C(c1ccc(O)cc1)c1ccc(OCCNC)cc1)c1ccccc1 | 23.5 µM (active) |  |  | 26.4 µM (active) | 16.6 µM (active) | 18.7 µM (active) | 18.7 µM (active) | 29.6 µM (active) | 6.62 µM (active) | 11.8 µM (active) | 13.2 µM (active) |  |  |  | 8.33 µM (active) | 23.5 µM (active) | 23.5 µM (active) | 26.4 µM (active) | 20.9 µM (active) |  |
